Experimental data as given in PubChem BioAssay (Tox21).
Inconclusive results are not listed. Entries that show only a call come without a potency. Activity calls are given as the source filed them. Unless noted, the call rests on the fitted dose curve; in most records, active means well fitted curve in the direction sought with a large enough effect in the repeat runs; inconclusive means weak or mixed curves; inactive means no such curve, though single readings can be large; an effect the other way counts as inactive or inconclusive.

Columns and labels:
[1] = qHTS assay to identify aromatase inhibitors - cell viability counter screen (AID 743084); conditions: MCF-7 aro ERE viability, CellTiter-Fluor, 24 h; series mostly up to 70.3 µM;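 further: cells stimulated with testosterone during compound exposure; nearly all actives have a fitted effect of over 55% in size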; further: potency means the concentration at half of the fitted maximal effect
[2] = biological target: Aryl hydrocarbon receptor (Homo sapiens) (UniProt P35869); assay: qHTS assay to identify small molecule that activate the aryl hydrocarbon receptor (AhR) signaling pathway (AID 743085); conditions: HepG2 AhR-luc (HG2L7.5c1), luciferase, 24 h; series mostly up to 70.3 µM;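 further: HG2L7.5c1 human HepG2 liver cells with stably integrated DRE-driven firefly reporter; nearly all actives have a fitted effect of over 15% in size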
How it was run: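 Cell line HG2L7.5c1 (human hepatoma, 20× DRE-luc). Plated, 5 h 37C, compound/DMSO added, 24 h 37C. CellTiter-Fluor 30 min 37C → fluorescence; then ONE-Glo 30 min RT → luminescence.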

[3] = qHTS assay to identify small molecule that activate the aryl hydrocarbon receptor (AhR) signaling pathway - cell viability counter screen (AID 743086); conditions: HepG2-AhR-luc viability, CellTiter-Fluor, 24 h; series mostly up to 70.3 µM; further: nearly all actives have a fitted effect of over 45% in size; further: potency means the concentration at half of the fitted maximal effect
How it was run: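 HepG2-AhR-luc (HG2L7.5c1) cells, 4000/well, treated 24 h at 37 C with compound; viability measured as CellTiter-Fluor fluorescence after 30 min in the same wells as the luciferase read.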

[4] = biological target: Peroxisome proliferator-activated receptor gamma (Homo sapiens) (UniProt P37231); assay: qHTS assay to identify small molecule agonists of the peroxisome proliferator-activated receptor gamma (PPARg) signaling pathway (AID 743094; active means well fitted activation curve with a large enough effect in the signal ratio in the repeat runs, not every such curve was filed as active; the % refers to the signal ratio; further: potency means the concentration at half of the fitted maximal effect); conditions: HEK293H PPARg-UAS-bla, beta-lactamase FRET ratio, 17 h; series mostly up to 57 µM
How it was run: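 Agonism was assessed in a beta-lactamase reporter system, HEK293H cells with a stably integrated UAS-bla construct under PPARg control; the 17 h treatment at 37C preceded a 1 h room-temperature FRET substrate read.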

[5] = qHTS assay to identify small molecule antagonists of the peroxisome proliferator-activated receptor gamma (PPARg) signaling pathway - cell viability counter screen (AID 743194); conditions: PPARg-bla HEK293H viability, CellTiter-Glo luminescence, 17 h, co-treated with 50 nM rosiglitazone; series mostly up to 62.6 µM; further: nearly all actives have a fitted effect of over 55% in size
How it was run: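 Cytotoxicity counter screen in PPARg-bla HEK293H cells, same wells as reporter assay. Compounds plus 50 nM rosiglitazone (final) for 17 h at 37 C, then viability read by CellTiter-Glo luminescence.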

[6] = qHTS assay for small molecule agonists of the antioxidant response element (ARE) signaling pathway - cell viability counter screen (AID 743203; calls by dose curve; further: nearly all actives have a fitted effect of over 55% in size); conditions: ARE-bla HepG2 viability, CellTiter-Glo luminescence, 16 h; series mostly up to 73.3 µM
How it was run: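 ATP content via CellTiter-Glo luminescence served as the viability measure. Cells: ARE-bla HepG2, 2,000 per well. Exposure: 16 hrs, 37C/5% CO2.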

[7] = qHTS assay for small molecule activators of the heat shock response signaling pathway - cell viability counter screen (AID 743209); conditions: HSE-bla HeLa viability, CellTiter-Glo luminescence, 5 h; series mostly up to 62.6 µM; further: nearly all actives have a fitted effect of over 50% in size
How it was run: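 Compounds dissolved in DMSO were added to overnight-plated HSE-bla HeLa cells and left 5 h at 37 C. Cell viability was quantified by luminescence using CellTiter-Glo.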

[8] = qHTS assay for small molecule activators of the heat shock response signaling pathway (AID 743210; active means well fitted activation curve with a large enough effect in the signal ratio in the repeat runs, with a control signal flat, not every such curve was filed as active; the % refers to the signal ratio;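 further: HeLa cells with beta-lactamase reporter driven by heat shock elements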); conditions: HeLa HSE-bla reporter, beta-lactamase ratio, 5 h; series mostly up to 62.6 µM
How it was run: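 Beta-lactamase reporter read-out: FRET substrate fluorescence after 2.5 h at RT, following 5 h compound treatment at 37 C of HeLa cells carrying HSE-driven bla reporter; quantitative HTS format.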

[9] = qHTS assay to identify small molecule antagonists of the peroxisome proliferator-activated receptor delta (PPARd) signaling pathway - cell viability counter screen (AID 743213); conditions: PPARd-bla HEK293H viability, CellTiter-Glo luminescence, 17 h; series mostly up to 62 µM; further: nearly all actives have a fitted effect of over 50% in size
How it was run: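 Same-well viability: cells pre-incubated 5 h, dosed with compound plus 300 nM L165041, kept 17 h at 37 C, FRET substrate 2 h RT, then CellTiter-Glo 30 min RT and luminescence.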

[10] = qHTS assay to identify small molecule agonists of the farnesoid-X-receptor (FXR) signaling pathway - cell viability counter screen (AID 743218); conditions: FXR-bla HEK293T viability, CellTiter-Glo luminescence, 16 h; series mostly up to 62.6 µM; further: nearly all actives have a fitted effect of over 45% in size
How it was run: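 Quantitative HTS counter screen measuring ATP-based viability via CellTiter-Glo luminescence in HEK 293T cells carrying a UAS-driven beta-lactamase reporter, after 16 h compound exposure at 37 C.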

[11] = qHTS assay to identify small molecule antagonists of the farnesoid-X-receptor (FXR) signaling pathway - cell viability counter screen (AID 743221; active means well fitted cell-killing curve with a large enough effect in the repeat runs, not every such curve was filed as active; further: nearly all actives have a fitted effect of over 50% in size); conditions: FXR-bla HEK293T viability, CellTiter-Glo luminescence, 16 h; series mostly up to 62.6 µM
How it was run: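 Luminescence from CellTiter-Glo measures cytotoxicity in GeneBLAzer FXR-UAS-bla HEK 293T cells. Cells were exposed to compounds with 50 uM chenodeoxycholic acid (final) for 16 h at 37 C, in wells also used for the reporter readout.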

[12] = biological target: Vitamin D3 receptor (Homo sapiens) (UniProt P11473); assay: qHTS assay to identify small molecule agonists of the vitamin D receptor (VDR) signaling pathway (AID 743222; calls by dose curve); conditions: HEK293T VDR-UAS-bla, beta-lactamase FRET ratio, 16 h; series mostly up to 63.5 µM
How it was run: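 Tox21 cell reporter format: VDR-bla line, 16 h compound exposure in 5% CO2 at 37C, then fluorescence intensity after 2 h with LiveBLAzer B/G FRET substrate.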

[13] = biological target: Peroxisome proliferator-activated receptor gamma (Homo sapiens) (UniProt P37231); assay: qHTS assay to identify small molecule antagonists of the peroxisome proliferator-activated receptor gamma (PPARg) signaling pathway (AID 743191; calls by dose curve; further: potency means the concentration at half of the fitted maximal effect; nearly all actives have a fitted effect of over 30% in size); conditions: HEK293H PPARg-UAS-bla, beta-lactamase ratio, antagonist, 17 h; series mostly up to 62.6 µM
How it was run: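 GeneBLAzer PPARg UAS-bla HEK293H cells, 5 h post-plating, exposed to compounds 17 h at 37C. LiveBLAzer B/G FRET substrate added for 1 h at room temperature; beta-lactamase reporter read by fluorescence intensity.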

[14] = qHTS assay for small molecule agonists of the antioxidant response element (ARE) signaling pathway (AID 743202; active means well fitted activation curve with a large enough effect in the signal ratio in the repeat runs, not every such curve was filed as active; the % refers to the signal ratio); conditions: HepG2 ARE-bla reporter, beta-lactamase FRET, 16 h; series mostly up to 73.3 µM
How it was run: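 HepG2 ARE-bla reporter line, 2,000 cells/well; 5 h preincubation 37 C/5% CO2; compound (DMSO) 16 h 37 C; B/G FRET substrate 2 h RT; fluorescence intensity.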

[15] = qHTS assay to identify small molecule agonists of the peroxisome proliferator-activated receptor delta (PPARd) signaling pathway - cell viability counter screen (AID 743211); conditions: PPARd-bla HEK293H viability, CellTiter-Glo luminescence, 17 h; series mostly up to 62.6 µM; further: nearly all actives have a fitted effect of over 55% in size
How it was run: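 HEK293H PPARd-bla, 3000 cells/well; 5 h preincubation 37C/5% CO2; cpd in DMSO, 17 h 37C; B/G FRET substrate 2 h RT; CellTiter-Glo 30 min RT, luminescence.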

[16] = biological target: Peroxisome proliferator-activated receptor delta (Homo sapiens) (UniProt Q03181); assay: qHTS assay to identify small molecule agonists of the peroxisome proliferator-activated receptor delta (PPARd) signaling pathway (AID 743212; calls by dose curve); conditions: HEK293H PPARd-UAS-bla, beta-lactamase FRET ratio, 17 h; series mostly up to 62.6 µM
How it was run: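 Read-out: beta-lactamase FRET fluorescence after 2 h room-temperature incubation with LiveBLAzer B/G substrate. Cells were HEK293H carrying a UAS-bla reporter for PPARd, treated at 37 C with DMSO-dissolved compounds.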

[17] = biological target: Bile acid receptor (Homo sapiens) (UniProt Q96RI1); assay: qHTS assay to identify small molecule agonists of the farnesoid-X-receptor (FXR) signaling pathway (AID 743220; active means well fitted activation curve with a large enough effect in the signal ratio in the repeat runs, not every such curve was filed as active; the % refers to the signal ratio); conditions: HEK293T FXR-UAS-bla, beta-lactamase FRET ratio, 16 h; series mostly up to 62.6 µM
How it was run: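 FXR-UAS-bla HEK 293T cells carrying a UAS-driven beta-lactamase reporter were plated for 5 h at 37C/5% CO2, then exposed to DMSO-dissolved Tox21 10K compounds for 16 h at 37C. A LiveBLAzer B/G FRET substrate was loaded for 2 h at room temperature before fluorescence reading.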

[18] = biological target: Vitamin D3 receptor (Homo sapiens) (UniProt P11473); assay: qHTS assay to identify small molecule antagonists of the vitamin D receptor (VDR) signaling pathway (AID 743223; active means well fitted inhibition curve with a large enough effect in the signal ratio in the repeat runs, not every such curve was filed as active; the % refers to the signal ratio); conditions: VDR-UAS-bla HEK293T, beta-lactamase FRET ratio, 16 h; series mostly up to 61 µM
How it was run: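 Antagonist mode uses 1alpha,25-dihydroxyvitamin D3 at 3 nM final as stimulus. VDR-bla cells receive compounds in DMSO, incubate 16 h at 37C, then a beta-lactamase FRET substrate for 2 h at room temperature before fluorescence measurement.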

[19] = biological target: Peroxisome proliferator-activated receptor delta (Homo sapiens) (UniProt Q03181); assay: qHTS assay to identify small molecule antagonists of the peroxisome proliferator-activated receptor delta (PPARd) signaling pathway (AID 743215; active means well fitted inhibition curve with a large enough effect in the signal ratio in the repeat runs, not every such curve was filed as active; the % refers to the signal ratio;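 further: cells stimulated with agonist L165041 at 300 nM final during compound exposure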); conditions: HEK293H PPARd-UAS-bla, beta-lactamase FRET ratio, antagonist, 17 h; series mostly up to 62 µM
How it was run: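 Here, a reporter line (HEK293H, beta-lactamase under a UAS) measures PPARd signaling. Compounds are tested against agonist L165041 at 300 nM final concentration over 17 h at 37 C, with fluorescence read after substrate.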

[20] = biological target: Bile acid receptor (Homo sapiens) (UniProt Q96RI1); assay: qHTS assay to identify small molecule antagonists of the farnesoid-X-receptor (FXR) signaling pathway (AID 743217; active means well fitted inhibition curve with a large enough effect in the signal ratio in the repeat runs, not every such curve was filed as active; the % refers to the signal ratio); conditions: HEK293T FXR-UAS-bla, beta-lactamase ratio, CDCA-stimulated, 16 h; series mostly up to 62.6 µM
How it was run: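 Test compounds are pin-transferred onto FXR-bla HEK 293T cells, then chenodeoxycholic acid is added at 50 uM final. After 16 h at 37 °C, LiveBLAzer B/G substrate is applied for 2 h at room temperature and fluorescence read.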

Peroxisome proliferator-activated receptor gamma (Homo sapiens), sequence (P37231 whole entry, looked up): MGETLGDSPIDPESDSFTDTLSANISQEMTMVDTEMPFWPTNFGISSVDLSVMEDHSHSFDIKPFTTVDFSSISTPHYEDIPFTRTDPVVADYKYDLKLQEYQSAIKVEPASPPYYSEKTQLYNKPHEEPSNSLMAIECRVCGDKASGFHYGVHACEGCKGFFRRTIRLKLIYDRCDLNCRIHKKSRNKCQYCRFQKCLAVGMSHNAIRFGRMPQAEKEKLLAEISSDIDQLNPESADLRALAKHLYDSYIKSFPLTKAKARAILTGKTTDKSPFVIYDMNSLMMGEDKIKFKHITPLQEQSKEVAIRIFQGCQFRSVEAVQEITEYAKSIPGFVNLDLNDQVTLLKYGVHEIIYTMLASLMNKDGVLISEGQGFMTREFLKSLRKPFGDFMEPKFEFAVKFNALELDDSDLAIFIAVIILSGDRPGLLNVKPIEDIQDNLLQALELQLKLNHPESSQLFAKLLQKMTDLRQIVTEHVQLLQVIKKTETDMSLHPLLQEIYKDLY
Bile acid receptor (Homo sapiens), sequence (Q96RI1 whole entry, looked up): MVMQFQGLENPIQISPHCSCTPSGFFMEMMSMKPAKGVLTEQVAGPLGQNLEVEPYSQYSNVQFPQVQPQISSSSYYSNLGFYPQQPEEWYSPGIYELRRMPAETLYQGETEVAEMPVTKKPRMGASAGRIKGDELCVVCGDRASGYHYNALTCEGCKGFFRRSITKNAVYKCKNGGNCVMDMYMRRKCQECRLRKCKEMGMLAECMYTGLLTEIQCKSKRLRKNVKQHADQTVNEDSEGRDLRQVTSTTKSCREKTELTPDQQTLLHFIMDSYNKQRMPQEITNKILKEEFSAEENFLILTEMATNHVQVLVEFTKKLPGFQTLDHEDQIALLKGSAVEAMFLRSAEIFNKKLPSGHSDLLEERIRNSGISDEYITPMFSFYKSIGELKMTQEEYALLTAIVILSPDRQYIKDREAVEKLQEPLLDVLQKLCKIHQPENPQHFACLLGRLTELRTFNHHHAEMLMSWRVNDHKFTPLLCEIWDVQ
Peroxisome proliferator-activated receptor delta (Homo sapiens), sequence (Q03181 whole entry, looked up): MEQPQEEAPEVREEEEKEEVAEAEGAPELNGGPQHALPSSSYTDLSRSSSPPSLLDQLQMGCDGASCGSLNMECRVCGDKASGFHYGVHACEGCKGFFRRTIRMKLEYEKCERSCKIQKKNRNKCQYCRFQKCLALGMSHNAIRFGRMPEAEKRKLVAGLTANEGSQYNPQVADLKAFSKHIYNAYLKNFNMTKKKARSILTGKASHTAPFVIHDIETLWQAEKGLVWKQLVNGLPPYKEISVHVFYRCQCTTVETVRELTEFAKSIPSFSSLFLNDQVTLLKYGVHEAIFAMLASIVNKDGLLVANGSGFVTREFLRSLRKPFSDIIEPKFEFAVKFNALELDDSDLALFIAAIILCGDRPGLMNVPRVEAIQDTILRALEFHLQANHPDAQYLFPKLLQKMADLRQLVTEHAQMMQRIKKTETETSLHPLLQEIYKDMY
Vitamin D3 receptor (Homo sapiens), sequence (P11473 whole entry, looked up): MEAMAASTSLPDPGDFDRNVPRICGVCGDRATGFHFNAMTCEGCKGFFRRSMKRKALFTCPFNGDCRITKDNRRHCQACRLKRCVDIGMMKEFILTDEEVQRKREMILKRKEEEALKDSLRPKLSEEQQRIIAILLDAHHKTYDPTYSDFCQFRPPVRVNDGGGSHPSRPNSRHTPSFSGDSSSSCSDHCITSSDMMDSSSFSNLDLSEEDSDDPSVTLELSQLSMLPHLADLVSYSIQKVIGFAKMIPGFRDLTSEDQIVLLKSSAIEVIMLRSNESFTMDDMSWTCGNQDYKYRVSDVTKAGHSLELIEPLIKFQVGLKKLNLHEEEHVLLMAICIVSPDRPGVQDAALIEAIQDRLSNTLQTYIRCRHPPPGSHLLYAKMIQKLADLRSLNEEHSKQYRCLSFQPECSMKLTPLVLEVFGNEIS
Aryl hydrocarbon receptor (Homo sapiens), sequence (P35869 whole entry, looked up): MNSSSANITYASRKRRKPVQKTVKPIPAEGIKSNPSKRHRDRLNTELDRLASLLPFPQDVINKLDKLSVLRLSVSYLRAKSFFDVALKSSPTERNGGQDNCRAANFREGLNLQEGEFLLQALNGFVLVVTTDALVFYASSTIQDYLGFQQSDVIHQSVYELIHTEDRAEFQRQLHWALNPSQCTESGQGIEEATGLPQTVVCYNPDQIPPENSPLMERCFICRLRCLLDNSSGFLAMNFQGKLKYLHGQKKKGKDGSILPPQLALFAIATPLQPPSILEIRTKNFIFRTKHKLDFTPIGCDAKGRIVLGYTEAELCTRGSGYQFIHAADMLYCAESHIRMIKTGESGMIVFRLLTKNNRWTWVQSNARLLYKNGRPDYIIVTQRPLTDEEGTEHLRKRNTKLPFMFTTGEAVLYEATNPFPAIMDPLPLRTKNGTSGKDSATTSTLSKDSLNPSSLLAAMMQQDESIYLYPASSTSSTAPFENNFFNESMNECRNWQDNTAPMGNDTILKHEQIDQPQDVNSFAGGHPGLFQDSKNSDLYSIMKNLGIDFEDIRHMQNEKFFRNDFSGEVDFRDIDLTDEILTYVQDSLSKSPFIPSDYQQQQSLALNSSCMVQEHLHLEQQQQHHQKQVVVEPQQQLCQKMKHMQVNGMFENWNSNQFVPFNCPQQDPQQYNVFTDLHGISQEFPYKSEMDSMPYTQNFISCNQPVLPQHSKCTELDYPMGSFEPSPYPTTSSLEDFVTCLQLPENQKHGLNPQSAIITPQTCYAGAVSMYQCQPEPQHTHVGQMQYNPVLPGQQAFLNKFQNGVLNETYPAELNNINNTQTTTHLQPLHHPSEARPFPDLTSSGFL

Row | Compound | Potency [1] | Potency [2] | Potency [3] | Potency [4] | Potency [5] | Potency [6] | Potency [7] | Potency [8] | Potency [9] | Potency [10] | Potency [11] | Potency [12] | Potency [13] | Potency [14] | Potency [15] | Potency [16] | Potency [17] | outcome [18] | Potency [19] | Potency [20]
1 | NCc1ccccc1Sc1ccccc1CO | inactive | inactive | inactive | inactive | inactive | inactive | inactive | inactive | inactive | inactive | inactive | inactive |  |  |  |  |  |  |  | 
2 | CC(=O)OC[C@H]1O[C@@H](n2ncc(=O)[nH]c2=O)[C@H](OC(C)=O)[C@@H]1OC(C)=O | inactive | inactive | inactive |  |  | inactive | inactive | inactive | inactive | inactive |  | inactive | 0.841 µM (active) | inactive | inactive | inactive | inactive |  |  | 
3 | C[C@@H]1C[C@H]2O[C@@]3(O[C@@H]2C(C)(C)O)[C@H](O)[C@@]2(C)[C@@H]4CC[C@H]5C(C)(C)[C@@H](O[C@@H]6OC[C@@H](O)[C@H](O)[C@H]6O)CC[C@@]56C[C@@]46CC[C@]2(C)[C@@H]13 | inactive | inactive | inactive | inactive | inactive | inactive | inactive | inactive | inactive | inactive |  | inactive |  |  |  |  |  | inactive |  | 
4 | CCCCC(CC)CN1C(=O)C2C3C=CC(C3)C2C1=O (configuration not stated) | 54.5 µM (active) | inactive | inactive | inactive | inactive | inactive | inactive | inactive |  |  |  | inactive |  |  |  | inactive |  |  | inactive | 
5 | COc1ccc(S(=O)(=O)N2C(=O)[C@@](c3ccccc3OC)(N3C[C@H](O)C[C@H]3C(=O)N(C)C)c3cc(Cl)ccc32)c(OC)c1 | 30.6 µM (active) | inactive | 30.6 µM (active) | inactive |  |  | inactive | inactive |  | inactive |  | inactive |  |  |  |  |  |  | inactive | 
6 | CCCCc1nc2cccnc2n1Cc1ccc(-c2ccccc2-c2nnn[nH]2)cc1 | 54.5 µM (active) | inactive | inactive | 5.49 µM (active) | inactive | inactive | inactive |  | inactive | inactive | inactive | inactive |  |  | inactive |  |  |  |  | 
7 | CCOC(=O)COC(=O)c1cc(Oc2ccc(C(F)(F)F)cc2Cl)ccc1[N+](=O)[O-] | inactive | inactive | inactive | inactive | inactive | inactive | inactive |  | inactive | inactive | inactive | inactive |  |  | inactive |  |  | inactive |  | inactive
8 | C=C(C)C(=O)OCCO | inactive | inactive | inactive | inactive | inactive | inactive | inactive | inactive | inactive | inactive | inactive | inactive |  |  | inactive | inactive | inactive | inactive | inactive | inactive
